S1P2 agonist = activates the human S1P2 receptor | O95136 | S1P2-expressing cell line, agonist reporter read-out | activation, % at 4.5 µM | 0.46% of 97,000 active; in the data active = activation above about 16%
S1P2 antag = antagonists of human S1P2 receptor | 0.21% of 97,000 active | AID 736 | cell-based S1P2 antagonist assay, inhibition at 5 uM | inhibition, % at 5 µM; in the data active = inhibition above about 45%;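 note: CRE beta-lactamase reporter cells expressing human S1P2 stimulated with S1P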
hDAT+cocaine = modulates human dopamine transporter uptake under cocaine; Q01959; LLC-PK1 hDAT cells, [14C]-dopamine uptake with cocaine IC80; actives deviate in either direction; B-score at 10 µM; 1.3% of 110,000 active; AID 449768;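 active = Z score or B-score, a plate-position-corrected score, falls beyond the plate's 99.7% confidence bounds, in either direction; inactive = both scores lie inside the 99.7% bounds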
Target sequence (Q01959 whole entry, looked up): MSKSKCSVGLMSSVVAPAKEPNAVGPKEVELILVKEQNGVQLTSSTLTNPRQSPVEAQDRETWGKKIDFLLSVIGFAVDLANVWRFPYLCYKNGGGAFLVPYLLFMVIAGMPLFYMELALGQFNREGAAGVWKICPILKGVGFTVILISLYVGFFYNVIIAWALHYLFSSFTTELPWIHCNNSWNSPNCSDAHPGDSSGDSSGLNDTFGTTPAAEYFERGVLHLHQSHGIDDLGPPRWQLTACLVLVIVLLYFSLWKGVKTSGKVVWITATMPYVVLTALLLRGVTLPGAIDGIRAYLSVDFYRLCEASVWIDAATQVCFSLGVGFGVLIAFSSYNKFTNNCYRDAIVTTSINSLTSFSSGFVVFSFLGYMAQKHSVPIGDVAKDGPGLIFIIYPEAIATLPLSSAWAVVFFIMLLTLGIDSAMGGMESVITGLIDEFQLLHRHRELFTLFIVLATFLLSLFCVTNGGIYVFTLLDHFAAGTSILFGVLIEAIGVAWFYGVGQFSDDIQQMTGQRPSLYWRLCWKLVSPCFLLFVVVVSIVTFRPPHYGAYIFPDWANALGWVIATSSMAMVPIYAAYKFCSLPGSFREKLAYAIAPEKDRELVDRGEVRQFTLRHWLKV
GALR2 blocker = antagonists of human galanin receptor 2 (GALR2); GALR2-expressing cells, antagonist mode; 0.39% of 140,000 active; inhibition, % at 4 µM; AID 828; O43603; in the data active = inhibition above about 27%;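 note: cells stimulated with galanin 1-16 at roughly its EC80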
GALR2 agonist = agonists of human galanin receptor 2 (GALR2); GALR2-expressing cells, agonist activation read-out; activation, % (concentration not given with the values); 0.48% of 140,000 active; AID 803; in the data active = activation above about 5%, passing the limit was not always enough
Large screens that a line does not name were inactive; ! = a repeat was not active. An excerpt weighted towards active compounds, which were near 2.1% of everything screened.

COc1ccc(C2C(C#N)=C3NC(=O)c4c(sc5c4CCCCC5)N3C3=C2C(=O)CC(C)(C)C3)cc1 (configuration not stated)	hDAT+cocaine 2.33
Cn1c(=O)c2c(nc(SCC(=O)c3cccs3)n2Cc2ccc(F)cc2)n(C)c1=O	none
CC(C)=CC(O)C/C(C)=C/COc1ccc2ccc(=O)oc2c1 (configuration not stated)	none (no result: S1P2 agonist, S1P2 antag, GALR2 blocker, GALR2 agonist)
CC(C)C(=O)Nc1ccc(C(=O)c2ccccc2)cc1	none
Nn1cnnc1SCC(=O)Nc1ccc(C2CCCCC2)cc1	hDAT+cocaine 1.28 (no result: S1P2 agonist, S1P2 antag)
COc1cccc(C(=O)N(Cc2cc3cc(C)ccc3[nH]c2=O)CC2CCCO2)c1 (configuration not stated)	hDAT+cocaine 3 (no result: S1P2 agonist, S1P2 antag)
COc1cc2c(cc1OC)C(c1ccc(-c3ccccc3Cl)o1)=NCC2	S1P2 agonist 37
CCOC(=O)c1c(CN(CC)CC)oc2cc(Br)c(O)cc12	hDAT+cocaine 4.06
Brc1c(OCCOCCn2cncn2)ccc2ccccc12	none
COc1nn(CC(=O)N2N=C(C(F)F)CC2(O)C(F)F)cc1[N+](=O)[O-] (configuration not stated)	none
CCCCNc1cc(C)nc(NCc2ccccc2)n1	S1P2 antag 56.8
Cc1cc(Nc2cc(Cl)nc(Sc3ccc(NC(=O)C4CC4)cc3)n2)n[nH]1	hDAT+cocaine -2.63 (no result: S1P2 agonist, S1P2 antag, GALR2 blocker, GALR2 agonist)
Cc1ccc(Cn2nnc3c(=O)[nH]c(C4CCCN(S(=O)(=O)c5ccccc5)C4)nc32)cc1 (configuration not stated)	none
COc1ccc(/C=C(/C(=O)NCc2ccccc2)c2ccccc2)cc1	none (no result: S1P2 agonist, S1P2 antag, hDAT+cocaine)
COc1ccccc1CNC(=O)c1cnc2sccn2c1=O	none (no result: S1P2 agonist, S1P2 antag, GALR2 blocker, GALR2 agonist)
O=c1c2ccccc2sc2ccc(C#CC3(O)CCCCC3)cc12	none (no result: S1P2 agonist, S1P2 antag, GALR2 blocker, GALR2 agonist)
CCOC(=O)Cc1csc(NC(=O)COc2ccc(N(C)S(=O)(=O)c3cccs3)cc2)n1	none (no result: S1P2 agonist, S1P2 antag)
O=c1c2cnn(-c3ccccc3)c2nnn1Cc1ccccn1	hDAT+cocaine 2.66
O=C(Nc1ccncc1)Nc1ccccn1	none
N#CC1=C(N)N(c2ccc(Br)cc2)C2=C(C(=O)CCC2)C1c1cccnc1 (configuration not stated)	none (no result: S1P2 agonist, S1P2 antag, hDAT+cocaine)
CS(=O)(=O)CCC(C(=O)OCc1ccc(Cl)cc1)N1C(=O)c2ccccc2C1=O (configuration not stated)	none (no result: S1P2 agonist, S1P2 antag, hDAT+cocaine)
COC(=O)c1cn(NC(=O)/C=C/c2cc(OC)ccc2OC)c(=O)c2ccccc12	none (no result: S1P2 agonist, S1P2 antag, hDAT+cocaine)
O=C(NC(NC(=S)Nc1ccc(Cl)c(Cl)c1)C(Cl)(Cl)Cl)c1ccco1 (configuration not stated)	hDAT+cocaine -3.8
COC(=O)C(Cc1ccc(OC(=O)c2ccccc2C)cc1)N1Cc2ccccc2C1=O (configuration not stated)	hDAT+cocaine 3.3
CCN1C(=O)/C(=C\c2cccn2-c2ccc([N+](=O)[O-])cc2)N(CC)C1=S	none (no result: S1P2 agonist, S1P2 antag, hDAT+cocaine)
COc1cc2c(cc1OC)C(C)=NCC2	none (no result: S1P2 agonist, S1P2 antag, GALR2 blocker, GALR2 agonist)
CCOC(=O)CC1C(=O)NCCN1C(=O)c1ccc(F)cc1F (configuration not stated)	hDAT+cocaine -3.4
N#CC1(C#N)CC(C=O)=C(N)C1(C#N)CC(=O)c1ccc(F)cc1 (configuration not stated)	hDAT+cocaine -2.23
CC1(C)c2ccccc2N2CCC(=O)NC21/C=C/c1ccco1 (configuration not stated)	GALR2 agonist 6.1
COc1ccc(/C(C)=N\Nc2nc(-c3ccc(Cl)cc3)cc(C(F)(F)F)n2)cc1OC	none (no result: S1P2 agonist, S1P2 antag, hDAT+cocaine)
CC(CCCCC(=O)Nc1ccc(C(F)(F)F)cc1)NCCc1cnc[nH]1 (configuration not stated)	none (no result: S1P2 agonist, S1P2 antag, GALR2 blocker, GALR2 agonist)
O=c1c2cnn(-c3ccccc3)c2ncn1Cc1ccccn1	none
CCCN(CCC)c1nc(N)c(C#N)c(CC#N)c1C#N	S1P2 agonist 16.4
COc1cc2c(cc1OC)C(c1ccc(-c3ccc(Cl)cc3Cl)o1)=NCC2	S1P2 agonist 34 (no result: hDAT+cocaine)
Cc1ccc(Cn2nnc3c(=O)[nH]c(C4CCCN(C(=O)Nc5ccc(F)cc5F)C4)nc32)cc1 (configuration not stated)	hDAT+cocaine 3.2
COc1ccc(/C=N/NC(=O)CNC(=O)C2COc3ccccc3O2)cc1OC (configuration not stated)	none (no result: S1P2 agonist, S1P2 antag, hDAT+cocaine)
O=C(C1=C[C@H](c2csc3ccccc23)C[C@H](OCCCCO)O1)N1CCN(Cc2ccc3c(c2)OCO3)CC1	hDAT+cocaine 2.63 (no result: S1P2 agonist, S1P2 antag, GALR2 blocker, GALR2 agonist)
CCCCn1c(SCc2ccc(C(=O)OC)o2)nc2cc(S(N)(=O)=O)ccc21	none
N=c1c(C(=O)NCc2ccc(F)cc2)cc2c(=O)n3ccccc3nc2n1CCCN1CCOCC1	GALR2 agonist 9.7 (no result: S1P2 agonist, S1P2 antag)
CCN(CCCNC(=O)C1CCC(=O)N1C(C)C)c1cccc(C)c1 (configuration not stated)	none
Cc1ccc2sc(NC(=O)c3ccc(N4C(=O)CCC4=O)cc3)nc2c1C	GALR2 agonist 6.7 (no result: S1P2 agonist, S1P2 antag, hDAT+cocaine)
C=CCNC(=O)NC(=O)CSc1nc2cc([N+](=O)[O-])ccc2n1-c1cccc(C(F)(F)F)c1	none (no result: S1P2 agonist, S1P2 antag, hDAT+cocaine)
COc1ccc2c(c1)c(=O)oc1cc(OCC(=O)N3CCC(C)CC3)ccc12	none
O=C(c1ccc([N+](=O)[O-])cc1)N(Cc1ccc(Cl)cc1Cl)N1C(=O)CCCC1=O	none
O=C(NC(=S)Nc1c(Cl)ccc2nsnc12)c1ccco1	none (no result: S1P2 agonist, S1P2 antag, hDAT+cocaine)
CCc1ccccc1NC(=O)CSc1nc(-c2ccccc2)nn1C(=O)c1cccc([N+](=O)[O-])c1	hDAT+cocaine 5.4
CCN1CCN(Cc2ccc(NC(=O)c3ccc(C)c(NC(=O)c4csc(-c5ccncc5)n4)c3)cc2C(F)(F)F)CC1	hDAT+cocaine 1.8 (no result: S1P2 agonist, S1P2 antag, GALR2 blocker, GALR2 agonist)
O=C(N1CCN(c2ccccc2)CC1)C1(c2cccs2)CCOCC1	none (no result: S1P2 agonist, S1P2 antag, hDAT+cocaine)
CC1CN(Cc2cc(=O)[nH]c(C3CC3)n2)CC(C)O1 (configuration not stated)	hDAT+cocaine -6.8
O=C1[C@@H]2Cc3c([nH]c4ccccc34)[C@@H](c3ccccc3)N2C(=O)[C@@H]2Cc3c([nH]c4ccccc34)[C@@H](c3ccccc3)N12	none (no result: S1P2 agonist, S1P2 antag, hDAT+cocaine)
Cc1cc(C)n(CCc2nc3c4ccccc4n(CC#N)c(=O)n3n2)n1	S1P2 agonist 29
O=C(NCc1cccnc1)/C(=C\c1ccc(-c2ccc(Cl)c(Cl)c2)o1)S(=O)(=O)c1ccccc1	none (no result: S1P2 agonist, S1P2 antag, hDAT+cocaine)
COc1ccc(-c2nc(=S)c3c([nH]2)Oc2ccc(C)cc2C3)cc1O	none (no result: S1P2 agonist, S1P2 antag, hDAT+cocaine)
O=C(CN1CCOCC1)Nc1scc(-c2ccccc2)c1C(=O)N1CCOCC1	none
CCOC(=O)CN(Cc1sccc1C)C(=O)Nc1ccc(OCC)cc1	none (no result: S1P2 agonist, S1P2 antag, hDAT+cocaine)
CCc1cc2c(CN3CCN(CC)CC3)cc(=O)oc2cc1O	GALR2 agonist 4.9
CCCCCOC(=O)c1[nH]c2c(c1C)C(=O)CC(c1ccco1)C2 (configuration not stated)	GALR2 blocker 35 (no result: S1P2 agonist, S1P2 antag)
COc1cc(/C=C/C(=O)N2CCCc3ccccc32)cc(OC)c1OC	none (no result: S1P2 agonist, S1P2 antag, hDAT+cocaine)
COc1cc(C2C(C(=O)c3ccco3)=C(O)C(=O)N2CCc2ccccc2)ccc1O (configuration not stated)	hDAT+cocaine -3.27 (no result: S1P2 agonist, S1P2 antag)
Cc1cc(C)n2nc(SCc3cc(=O)n4ccccc4n3)nc2n1	S1P2 agonist 20.1 (no result: hDAT+cocaine)
COc1ccc(OCCn2c(=N)n(CCO)c3ccccc32)cc1	none
O=C(O)c1cccc(O)c1O	none (no result: S1P2 agonist, S1P2 antag, GALR2 blocker, GALR2 agonist)
Cc1ccc(Cn2nnc3c(=O)[nH]c(C4CCN(C(=O)Cc5cccs5)CC4)nc32)cc1	hDAT+cocaine 3.4
O=C(Nc1ccc(-c2nc3ncccc3o2)cc1)c1ccc(Br)o1	S1P2 antag 54
O=C1C2CC=C(Cl)CC2C(=O)N1CCC[n+]1cccc2ccccc21 (configuration not stated)	none (no result: S1P2 agonist, S1P2 antag, hDAT+cocaine)
Cc1c(Cl)cccc1-n1c(SCC(=O)N(C)Cc2ccccc2)nnc1-c1ccncc1	hDAT+cocaine 3.8
N#Cc1c(N2CCOCC2)nc(-c2ccco2)c2c1CCCC2	none
CC(=NC1CCCCC1)C1=C(O)c2ccccc2C1=O	hDAT+cocaine 2

Bioassay records (PubChem)
